Among the data in PubChem BioAssay are z-score values, retold here.

Each structure is given as a SMILES string.

A short description of the experiment: HepG2 cell viability effects, profiling panel, calcein-AM fluorescence, 48 h, basal (AID 1164). Note: test concentration not given here. The conditions noted are these: higher = more signal.
Regarding `CO[C@H]1COC(=O)[C@@H]2CCCN2C(=O)CC=C[C@@H](C)[C@H](OC)COC(=O)CC=C[C@@H]1C`, the z-score was 1.01.
As to `CC(C)CON=C1C[C@@H](O)[C@@H](O)[C@@H]2[C@@H]3C(=O)N([C@@H](C)c4ccccc4)C(=O)[C@@H]3CC[C@H]12`, the z-score is -0.0223.
In the case of `O=C1[C@H]2[C@H]3[C@H](O)[C@H](O)CC(=NOC[C@@H](O)COCc4ccco4)[C@@H]3CC[C@H]2C(=O)N1c1ccc(F)cc1F`, the z-score is -1.22.
Next, `CO[C@@H]1COC(=O)CCC[C@@H](C)[C@H](OC)COC(=O)CCC[C@H]1C`: -0.125; `C=CC[C@@H]1C=C[C@H](ON=C[C@@H](OC)[C@H](C)C=CCC(=O)OC)[C@@H](CO)O1`: 0.623.
Turning to `CCCC[C@@H](O)C1=C(C)C[C@H]2C(=O)N(Cc3ccccc3)C(=O)[C@H]2[C@H]1CO`, the z-score was -0.0592.
For the compound `CC(CCN1CCc2nc(-c3ccccc3)c(-c3ccccc3)cc2C1)=NO[C@H](C)c1cn([C@@H]2COC[C@H]2O)nn1`, the z-score was 1.2.
The same measure for `CC(C)[C@H](NC(=O)OC(C)(C)C)[C@@H](O)CC(=O)OC(C)(C)C`: 0.026; for `CCOC(=O)C[C@H]1[C@H](OC(=O)c2ccc(C(=O)c3ccccc3)cc2)[C@@H](NC(=O)c2ccc(-c3ccccc3)cc2)c2cc(OCCCO)ccc2N1C(=O)c1ccc2ccccc2n1`: 1.35; for `CCCNC(=O)OC[C@H]1O[C@H](CCON=C[C@@H](OC)[C@H](C)C=CCC(=O)OC)C=C[C@@H]1Oc1ccc(OC)cc1`: 0.97.
With `CCOC(=O)CCN1C(=O)[C@H]2[C@H]3[C@H](O)[C@H](O)CC(=NNC(=O)OCc4ccc(OC)cc4)[C@@H]3CC[C@H]2C1=O`, the z-score was -0.367.
The same measure for `COc1ccc(O[C@H]2C=C[C@@H](c3ccccc3)O[C@@H]2COC(=O)CCC(C)=NOC[C@@H](C)[C@H](OCc2ccccc2)C(C)C)cc1`: -0.442; for `O=C1[C@H]2[C@H]3[C@H](O)[C@H](O)CC(=NOCc4ccccc4)[C@H]3CC[C@H]2C(=O)N1C[C@@H]1CCCO1`: -0.85; for `O=C1O[C@@H](c2ccccc2)[C@@H](c2ccccc2)N2[C@@H](c3ccc(OCCO)cc3)[C@]3(C(=O)Nc4ccc(C#CCCO)cc43)[C@@H](C(=O)N3CCCCCCC3)[C@H]12`: 0.874.
In the case of `CCCCc1nc2c(c3c1C[C@H](C)OC3)CN(CCC(C)C)CC2`, the z-score is 0.597.
In the case of `O=C1C2=CC[C@H]3C(=O)N(Cc4ccc5c(c4)OCO5)C(=O)[C@H]3[C@H]2[C@H](O)[C@@H]2O[C@H]12`, the z-score is 0.162.
Next, `O=C1CCCC=C1C(O)CCOCc1ccccc1` (stereo unspecified): -0.457; `COCCCNC(=O)[C@]1(CCC(=O)OC(C)(C)C)N=C(c2ccc(OCCCO)cc2)O[C@@H]1c1ccccc1N=[N+]=[N-]`: -0.0574.
With `COC(=O)[C@@H]1CCCN1C(=O)[C@@H](C)CO`, the z-score was -0.52.
The same measure for `COc1ccc([Si](C)(C)[C@H]2[C@H](CCO)O[C@@]3(C(=O)N(Cc4cccc(NC(=O)[C@H](C)O)c4)c4ccccc43)[C@@H]2C)cc1`: -4.52; for `CCOC(=O)CCN1C(=O)[C@H]2[C@H]3[C@H](O)[C@H](O)CC(=NOC[C@@H](O)COCc4ccco4)[C@@H]3CC[C@H]2C1=O`: -0.324.
Next, `CC(CCN1CCCCc2nc(C)c(C)cc21)=NOC(C)CN1CCCCc2nc(C)c(C)cc21` (stereo unspecified): -1.12.
Next, `COCCOC(=O)N1C(=O)[C@@]2(c3cc(C#CC4(O)CCCCCC4)ccc31)[C@H](c1ccc(OCCO)cc1)N1[C@H](c3ccccc3)[C@H](c3ccccc3)OC(=O)[C@H]1[C@@H]2C(=O)NC[C@H](O)c1ccccc1`: -0.063; `CC(C)NC(=O)[C@@]1(C)c2ccccc2C(=O)N(Cc2cc(F)cc(C(F)(F)F)c2)[C@H]1c1ccc(CO)cc1`: -0.135.
As to `O=C1[C@H]2[C@H]3[C@H](O)[C@H](O)CC(=NO[C@@H]4O[C@H](CO)[C@@H](O)[C@H](O)[C@H]4O)[C@H]3CC[C@H]2C(=O)N1Cc1ccc2c(c1)OCO2`, the z-score is -0.254.
Next, `O=C1[C@H]2[C@H]3[C@H](O)[C@H](O)CC(=NOCc4ccccc4)[C@H]3CC[C@H]2C(=O)N1c1cccc(Oc2ccccc2)c1`: -0.6.
In the case of `C[C@H](c1ccccc1)N1C(=O)[C@H]2[C@@H]3C(=CC[C@H]2C1=O)C(=O)[C@H]1O[C@H]1[C@H]3O`, the z-score is -4.46.
Turning to `Cc1cc2c(nc1C)CCCN2CC(C)ON=C1[C@H]2CCn3c(=O)n(-c4ccccc4)c(=O)n3[C@H]2[C@H](O)[C@@H]2O[C@H]12` (stereo partly specified), the z-score was -0.56.
The same measure for `C#CCCCON=C1C[C@@H](O)[C@@H](O)[C@@H]2[C@@H]3C(=O)N([C@@H](C)c4ccccc4)C(=O)[C@@H]3CC[C@H]12`: -0.106; for `CCOC(=O)[C@H](Cc1ccccc1)NC(=O)CCC1CC(OC(=O)NCc2ccc3c(c2)OCO3)CC2(CCCC(COC(=O)NCC(c3ccccc3)c3ccccc3)O2)O1` (stereo partly specified): -0.538.
With `COCCCNC(=O)[C@@]1(C)c2ccccc2C(=O)N(Cc2ccc(OC(F)(F)F)cc2)[C@H]1c1ccc(CO)cc1`, the z-score was 1.22.
Regarding `CC(=O)O[C@H]1C2=C(C(=O)[C@@H]3O[C@@H]31)[C@H]1C(C)O[C@@H]2[C@@]23C(=O)[C@@H]4O[C@@H]4[C@@H](O)C2=CO[C@H](C)[C@@H]13` (stereo partly specified), the z-score was -1.54.
The same measure for `COCCOC(=O)N1C(=O)[C@@]2(c3cc(C#CCNC(N)=O)ccc31)[C@H](c1ccc(O)cc1)N1[C@H](c3ccccc3)[C@H](c3ccccc3)OC(=O)[C@H]1[C@@H]2C(=O)N1CCCCCCC1`: -0.49; for `CC(=O)OC[C@H]1O[C@H](CCON=C(C)CCC(=O)OC[C@H]2O[C@H](C#Cc3ccccc3)C=C[C@@H]2Oc2ccc(C)cc2)C=C[C@@H]1OC(C)=O`: 0.229; for `O=C1[C@H]2[C@H]3[C@H](O)[C@H](O)CC(=NOC[C@@H](O)COCc4ccco4)[C@H]3CC[C@H]2C(=O)N1c1cccc(Oc2ccccc2)c1`: -0.463.
In the case of `CC(C)(C)N1C(=O)[C@H]2[C@H]3[C@H](O)[C@H](O)CC(=NO[C@@H]4O[C@H](CO)[C@@H](O)[C@H](O)[C@H]4O)[C@@H]3CC[C@H]2C1=O`, the z-score is 0.302.
